HCMV inh: inhibitors of human cytomegalovirus; HFF cells, HCMV-luciferase reporter, 72 h; stronger effect = lower value; 4.5% of 410,000 active; activity change, negative = inhibition, % at 57.5 µM; in the data active = activity change below about -60%; inconclusive = no clear call, values can overlap the other calls; inactive = above about -39%
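Compounds were evaluated in HFFs infected with an HCMV luciferase reporter virus (MOI 1 PFU/cell). Luciferase in lysates collected 72 h post infection served as the replication measure.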
MARV entry inh: inhibitors of Marburg virus binding or cell entry. Potency, µM (doses to about 37.8 µM), actives largely listed as inhibitors. 1.8% of 300,000 active. Marburg virus pseudotyped entry inhibition, cell reporter; calls by dose curve; tested in HEK293 cells
LASV entry inh: inhibitors of Lassa virus binding or cell entry; Potency, µM (doses to about 37.9 µM), actives largely listed as inhibitors; Lassa virus pseudotype entry inhibition, cell reporter; 1.2% of 300,000 active; calls by dose curve; tested in HEK293 cells; also: nearly all actives have a fitted effect of over 50% in size
FMDV inh: antivirals against foot and mouth disease virus; Potency, µM (series often up to 57.9 µM), actives largely listed as inhibitors; 1.2% of 410,000 active; FMDV antiviral cell-based qHTS; calls by dose curve; tested in HEK293T cells; also: read-out not given here; nearly all actives have a fitted effect of over 45% in size
Large screens that a line does not name were inactive; ! = not confirmed by another sample. A selection: hits, their analogues and other compounds. The true share with any hit is near 6.2%.

Cc1onc(-c2c(F)cccc2Cl)c1C(=O)N1CCSCC1	none
CC(NC(=O)C1CCN(C(=O)c2ccc(-n3ccc4ccccc43)s2)CC1)c1ccccc1 (configuration not stated)	none (no result: MARV entry inh)
COc1ccc2[nH]cc(CCNc3ncncc3-c3cccnc3)c2c1	none (no result: HCMV inh, MARV entry inh, LASV entry inh)
COC(=O)[C@H](Cc1ccccc1)N1C[C@@H](N2CCC[C@@H]2C)C[S+]1(=O)[O-]	none (no result: HCMV inh, MARV entry inh, FMDV inh)
COc1cc(OC)c2c(-c3ccccc3)cc(=O)oc2c1C(CC(=O)N1CCOCC1)c1ccc(N(C)C)cc1 (configuration not stated)	none (no result: MARV entry inh, LASV entry inh)
NC1=C(Cl)C(=O)c2ccc(S(N)(=O)=O)cc2C1=O	HCMV inh -101, MARV entry inh 2µM, LASV entry inh inconclusive, FMDV inh 2.5µM
CCOC(=O)c1c(S(=O)(=O)N2CCCC(C(=O)NCc3cccc(OC)c3)C2)c(C)n(C)c1C (configuration not stated)	LASV entry inh inconclusive (no result: MARV entry inh)
COc1ccc(COC(=O)NN=C2C[C@@H](O)[C@@H](O)[C@@H]3[C@H]4C(=O)N(c5cccc(Oc6ccccc6)c5)C(=O)[C@@H]4CC[C@H]23)cc1	LASV entry inh inconclusive (no result: HCMV inh, FMDV inh)
CCOc1ccccc1NC(=O)c1cnc2n(c1=O)CCS2	none
Cc1cccc(OCC(=O)Nc2ccc3nc(SCc4ccccc4)sc3c2)c1	none
C=CCN1CC[C@]23c4c5ccc(O)c4O[C@H]2/C(=N/NC(=O)c2ccccc2)CC[C@@]3(O)[C@H]1C5	HCMV inh -64, MARV entry inh 0.089µM!, LASV entry inh inconclusive, FMDV inh inconclusive
COc1ccc(NC(=O)CSc2ncnc3c2cnn3CCc2ccccc2)cc1	MARV entry inh inconclusive, LASV entry inh 11µM
COc1ccc(CCNC(=O)CCCn2c(=O)c3ccccc3n(Cc3ccccc3C#N)c2=O)cc1OC	none
CC(C)C(=O)N[C@@H]1c2ccccc2CC[C@@H]1OCc1ccccc1	HCMV inh -82.2 (no result: MARV entry inh, LASV entry inh)
CN1C(=O)/C(=C/c2cccc([N+](=O)[O-])c2)C(=O)N1c1ccccc1	LASV entry inh inconclusive, FMDV inh 32µM
COc1cccc(OC)c1OC[C@H](C)CNC[C@@H]1CCCO1	none (no result: HCMV inh, LASV entry inh, FMDV inh)
Cc1ccc(-n2c(O)c(/C=N/NC(=O)C3COc4ccccc4O3)c3ccccc3c2=O)cc1 (configuration not stated)	HCMV inh -61, MARV entry inh inconclusive
O=C(NCCCCN1CCOCC1)c1cc2ccccc2o1	none (no result: HCMV inh, MARV entry inh, LASV entry inh)
CC(=O)OCCCNc1cc(Sc2ccc(Cl)cc2)c2nonc2c1[N+](=O)[O-]	FMDV inh 32µM
CCc1ccc2[nH]c(=O)c(C(c3nnnn3CC3CCCO3)N3CCCc4ccccc43)cc2c1 (configuration not stated)	MARV entry inh 9.2µM
COC(=O)N[C@H](C(C(=O)OC)=C(C)NCc1ccccc1)c1cccc(F)c1	none (no result: HCMV inh, LASV entry inh, FMDV inh)
CC(=O)c1cc(-c2ccccc2)n(CC(=O)NC2CCCCCC2)c1C	HCMV inh active (no result: MARV entry inh)
Cc1c(Cl)cccc1NC(=S)N1CCCN(Cc2ccc(F)cc2)C1	MARV entry inh 4µM
COc1cc(OC)c2c(-c3ccccc3)cc(=O)oc2c1C(CC(=O)N1CCOCC1)c1ccc2c(c1)OCO2 (configuration not stated)	HCMV inh -94 (no result: MARV entry inh, LASV entry inh)
COc1ccc(-c2[nH]ncc2CN(C)CCCN2CCOCC2)cc1F	none
O=C(Nc1cc(C(F)(F)F)ccc1F)C1CCCC1	none
OCc1nc2ccccc2n1Cc1ccc(Cl)cc1	none
CCCCOc1ccc(Br)cc1/C(C)=N/NC1=NCCN1	HCMV inh -100.3, MARV entry inh 10µM, LASV entry inh 11.2µM, FMDV inh 14.1µM
CCN1CCN(C(=S)Nc2ccc3nc(N4CCN(C)CC4)cc(C)c3c2)CC1	HCMV inh inconclusive, MARV entry inh inconclusive, LASV entry inh 10µM
Cc1cc(OCC(=O)NNC(=O)c2cccs2)ccc1Br	HCMV inh -73
CCn1cc(C(=O)NC[C@H]2CCCO2)c(=O)c2cc(F)c(N3CCN(C)CC3)cc21	none (no result: HCMV inh, LASV entry inh, FMDV inh)
Cc1cccc(NC(=O)C2CCN(S(=O)(=O)c3ccc4ccccc4c3)CC2)n1	MARV entry inh inconclusive, LASV entry inh inconclusive, FMDV inh 25.1µM
O=C(O)Cn1c(O)c(C2=c3ccccc3=NC2=O)sc1=O	none (no result: MARV entry inh, LASV entry inh)
COc1ccccc1C1NC(=O)NC(C)=C1C(=O)Nc1cccc(C)c1C (configuration not stated)	none (no result: MARV entry inh, LASV entry inh)
Cc1oc(-c2ccccc2Cl)nc1CS(=O)(=O)CC(=O)NC(C)CCc1ccccc1 (configuration not stated)	MARV entry inh inconclusive
CC1(C)CC(=O)C2=C(C1)NC(SCC(=O)Nc1ccccc1)=C(C#N)C2c1ccco1 (configuration not stated)	HCMV inh inconclusive, MARV entry inh 14µM, LASV entry inh inconclusive
CC(C)(C)c1ccc(Cn2nnc3c(=O)[nH]c(C4CCN(C(=O)Cc5cccs5)CC4)nc32)cc1	HCMV inh inconclusive, MARV entry inh 8.2µM, LASV entry inh inconclusive, FMDV inh inconclusive
CC(C)C[C@H]1CNC(=S)N1C[C@H]1CCCN1C[C@H](CC(C)C)N1C[C@H](Cc2ccc(O)cc2)N(CC2CCCCCC2)C1=S	HCMV inh -101 (no result: MARV entry inh, LASV entry inh)
CCOc1ccc(NC(=O)CSc2ncc(-c3ccc(F)cc3)n2Cc2ccco2)cc1	none (no result: MARV entry inh, LASV entry inh)
Cc1noc(COc2ccccc2OC[C@H](O)CNC(C)(C)C)n1	none (no result: HCMV inh, LASV entry inh, FMDV inh)
CCOC(=O)N1CCN(c2c(NCc3ccc(Cl)cc3)c(=O)c2=O)CC1	HCMV inh -75 (no result: MARV entry inh, LASV entry inh)
COc1ccc(N2CCN(C(=O)Cc3coc4ccc(C)cc34)CC2)cc1	HCMV inh -114
COc1ccccc1NC(=S)N(CCN1CCOCC1)Cc1ccccc1F	HCMV inh -60.7, MARV entry inh inconclusive, LASV entry inh inconclusive
CCCCNc1ccc2c(c1)OC[C@@H](Cc1ccccc1)NS2(=O)=O	none (no result: MARV entry inh, LASV entry inh, FMDV inh)
COC(=O)CCN1CCC(c2cc(-c3cccc(C(F)(F)F)c3)n[nH]2)CC1	HCMV inh inconclusive
CC(NCc1ccc(Cl)cc1)C(O)c1ccccc1 (configuration not stated)	MARV entry inh inconclusive (no result: FMDV inh)
Cc1cccc(N2CCN(C(=O)c3ccc(S(=O)(=O)N(C)c4ccccc4)cc3)CC2)c1C	HCMV inh inconclusive, MARV entry inh inconclusive, LASV entry inh 4.47µM, FMDV inh inconclusive
COc1cccc(NC(=O)COc2ccc(Br)c(C)c2)c1	none (no result: MARV entry inh, LASV entry inh)
CC(=O)Nc1ccc(C2Nc3cc(C)c(C)cc3NC3=C2C(=O)CC(C)(C)C3)cc1 (configuration not stated)	none (no result: MARV entry inh, LASV entry inh)
C[C@H]1CN([C@@H](C)CO)C(=O)CCCn2nncc2CO[C@@H]1CN(C)C(=O)Nc1ccccc1F	none (no result: MARV entry inh, LASV entry inh, FMDV inh)
CCC(=O)Nc1c(C(=O)Nc2ccc3c(c2)OCCO3)oc2ccccc12	LASV entry inh inconclusive
COCCN1C(=O)CC[C@@]23C1=NC(C(=O)OC)=C(C(=O)OC)[C@@H]2N(CC=C(C)C)c1ccccc13	none (no result: HCMV inh, LASV entry inh, FMDV inh)
Cc1ccc(Cl)cc1-n1c(CCC(=O)O)ccc1-c1cccs1	none
